# The full ranking holds about 68,000 sequences; the median of “fluorescence intensity (a.u.)” is about 9,100, and the highest 2% start at about 16,000. The sample holds the highest values, similar sequences and a random draw of the others, so the mix is not that of the screen.
# Biological target: OsWRKY34 (Oryza sativa, UniProt Q0JBA9 1-250)
# Experiment: protein-binding microarray (RPBM); PBS, 2% BSA, 51.3 ng/ul salmon testes DNA, 50 uM zinc acetate, 200 nM TF, 25 C, 1 h; high values mean tight binding
# Conditions: protein: recombinant; tags: N-terminal polyhistidine and DsRed monomer fusion (pET32a); label: CyDye5-dUTP incorporated in the synthesized complementary strand; 3' TTTTT single-stranded linker to array surface; dsDNA, one strand shown
# Outline: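 Binding signal here means per-feature fluorescence intensity in arbitrary units. The values were read on an Axon 4000B scanner after a custom Agilent array, double-stranded by primer extension with Cy5-dUTP, was incubated with 200 nM protein at 25 °C for 1 h in PBS with 2% BSA, salmon testes DNA and 50 µM zinc acetate, then washed. The proteins were transcription factors with an N-terminal polyhistidine tag and DsRed, expressed in E. coli BL21-CodonPlus and purified on Ni–NTA.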
# Sequence of OsWRKY34 (Q0JBA9 entry or part of it): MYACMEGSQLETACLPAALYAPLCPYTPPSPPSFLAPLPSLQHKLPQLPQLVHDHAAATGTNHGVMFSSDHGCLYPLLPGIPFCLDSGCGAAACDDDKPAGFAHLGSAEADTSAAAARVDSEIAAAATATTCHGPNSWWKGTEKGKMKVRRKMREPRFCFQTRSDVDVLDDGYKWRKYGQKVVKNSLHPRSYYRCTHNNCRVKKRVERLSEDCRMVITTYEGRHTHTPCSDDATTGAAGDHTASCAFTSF
row,Sequence,binding signal
1,CCGCCGCCATCAAGTCCGCCATCATGACCACCGGTGAGAACGGAGTCACCTAGTGCAG,8490 fluorescence intensity (a.u.)
2,CCTTTTCAAGTATTATTGCTGTTTGATTCATCTCTCTTTGCGGAGTCACCTAGTGCAG,9510 fluorescence intensity (a.u.)
3,TTGGGGAGGATTTTTTCTTTTCATTTCATAATTAATTTCCCGGAGTCACCTAGTGCAG,11400 fluorescence intensity (a.u.)
4,CACATATCGTTTAAATTTTCGACTTGACCGTTTTTCAATTCGGAGTCACCTAGTGCAG,9550 fluorescence intensity (a.u.)
5,TAACGATTTTTTTTTTGGGAGGGTGGGGATTTTTTTTTTCCGGAGTCACCTAGTGCAG,24100 fluorescence intensity (a.u.)
6,GGCCCACCGTCGCACTCGCGCCTTCCGCTGCTCCGTTGCCCGGAGTCACCTAGTGCAG,8880 fluorescence intensity (a.u.)
7,CATATCCGTTTTTGCTCGGGTGGGCTGGGTTAGGGACTCACGGAGTCACCTAGTGCAG,19000 fluorescence intensity (a.u.)
8,ATAGTTGGTGTGTTTATGTAGACTTATTCTATTTTGACGTCGGAGTCACCTAGTGCAG,10400 fluorescence intensity (a.u.)
9,TTGTTCTCTTTTTTTTTGCGTGCGTTGACTTTATCTTCAACGGAGTCACCTAGTGCAG,19900 fluorescence intensity (a.u.)
10,TGCTAGGGTTTTCGGGAGGCGGGTCTAGGGTTGAGGCAAACGGAGTCACCTAGTGCAG,12300 fluorescence intensity (a.u.)
11,TTTCTTGATTTGGTTGGGATTGGTTGTTCTTGGGCTTATCCGGAGTCACCTAGTGCAG,18900 fluorescence intensity (a.u.)
12,GTGGGTTGGGGTCGGCGAGGGATCCGGGCGGCGGGGTATGCGGAGTCACCTAGTGCAG,14000 fluorescence intensity (a.u.)
13,GCGGTGGAGAGTGGTGGGAGGTTGGGGAGAAGGCGGCGGCCGGAGTCACCTAGTGCAG,14800 fluorescence intensity (a.u.)
14,ACGCCGCCGTTGCACTTCTCTGCACGCCATTGATCCGATCCGGAGTCACCTAGTGCAG,8480 fluorescence intensity (a.u.)
15,CATCGCCACCACCGCAGCCGCCTCTCAATTAGGAACACGTCGGAGTCACCTAGTGCAG,10300 fluorescence intensity (a.u.)
16,TTGTCTCACCACTGCTTCGCATCCTCCGCCGCCGCCTCACCGGAGTCACCTAGTGCAG,11000 fluorescence intensity (a.u.)
17,GCGGTGGCGGTTGGGGTGGCGAGTGGGGAGGAGGAGGCGGCGGAGTCACCTAGTGCAG,18900 fluorescence intensity (a.u.)
18,GGGTACAGGGGTGGGGACTTGGGTGTGTTGTGGTGGTTACCGGAGTCACCTAGTGCAG,12400 fluorescence intensity (a.u.)
19,TTTCTTGATTAGGGTTTGAATTCATATTACTAACTTTCCTCGGAGTCACCTAGTGCAG,8450 fluorescence intensity (a.u.)
20,AGAACGAACAGTCAAACATATGCTAAAAAGTCAACGGTGTCGGAGTCACCTAGTGCAG,10200 fluorescence intensity (a.u.)
21,TTAGGGGCGGTGGGTGGTTTTCGGCTGGGAAATCGCGGATCGGAGTCACCTAGTGCAG,11500 fluorescence intensity (a.u.)

row,Sequence,binding signal
1,TATATATATATATATATATATATATATATATATAAAGAGACGGAGTCACCTAGTGCAG,11100 fluorescence intensity (a.u.)
2,GCTCCTCCTCCTCTTCCCGCCTCACCGCCGCACCACCTCTCGGAGTCACCTAGTGCAG,8550 fluorescence intensity (a.u.)
3,CACTAATTTTGCCTTTGTGCCTTTTACTATTGCGCATCACCGGAGTCACCTAGTGCAG,10200 fluorescence intensity (a.u.)
4,CTCTGACCATATATCACGTTCTACGTCCAGGTCAAATCACCGGAGTCACCTAGTGCAG,8730 fluorescence intensity (a.u.)
5,CCGCCGCCGCCTCCTGCTCCTTCGACCTGCCCCGGCCCCGCGGAGTCACCTAGTGCAG,8870 fluorescence intensity (a.u.)
6,ACCGATGACTTTTGGCAAAACTTACAGTAAAACTGCTTATCGGAGTCACCTAGTGCAG,8850 fluorescence intensity (a.u.)
7,CTTTAGTTAAAGTCAAAGTGCTTCAAGTTTGACTAAGTTTCGGAGTCACCTAGTGCAG,9150 fluorescence intensity (a.u.)
8,CCGTGTTGTCGTTCCTCCAAATTTGTACCGTTTTCCCTCTCGGAGTCACCTAGTGCAG,8770 fluorescence intensity (a.u.)
9,GCCAGTTAGGGACCTAGGGACTTGGGTTGGGCGGGAACTTCGGAGTCACCTAGTGCAG,14100 fluorescence intensity (a.u.)
10,CAGTTGGCCTGTTTGTTTGTTGGTTGTGATTAATCTGTGACGGAGTCACCTAGTGCAG,18800 fluorescence intensity (a.u.)
11,TAGTCTTTGTCGTTTCCATGTATAACTCTATTTATCTTTCCGGAGTCACCTAGTGCAG,12400 fluorescence intensity (a.u.)
12,GGTTGCGTTGTTGCGGGCGTTGTTGCGGGCGGGCGGTCAGCGGAGTCACCTAGTGCAG,16600 fluorescence intensity (a.u.)
13,CGCTGACCACGTTGACCATCTTCCATTTCTTCCCCTCGCCCGGAGTCACCTAGTGCAG,18600 fluorescence intensity (a.u.)
14,TATAGGCCACTTGTGCCTCGGCTCACGTTGACCTGCCTTACGGAGTCACCTAGTGCAG,8170 fluorescence intensity (a.u.)
15,CCTCGCTCTCCATGGTGGTGGTGGTGGTCAGGTGGTGGGGCGGAGTCACCTAGTGCAG,18800 fluorescence intensity (a.u.)
16,TCTTTTGAGCACCCCACTGGCCATGGTCTTTTATCGTCCCCGGAGTCACCTAGTGCAG,8490 fluorescence intensity (a.u.)
17,GTGGTGGAGGAGGAGGAGGAGGATGAGGAGGAAGCGGCTGCGGAGTCACCTAGTGCAG,8570 fluorescence intensity (a.u.)
18,GTTGGGAAGGAAAGGGAGGGGTTGGTGCTCTCCTCCTCTTCGGAGTCACCTAGTGCAG,9740 fluorescence intensity (a.u.)
19,ATTCCTATATTTTTCCTATGTTTTGTAATCCTCTGTTTTACGGAGTCACCTAGTGCAG,12600 fluorescence intensity (a.u.)
20,TTGCCGTACAATCTTGATTTGGAGATCTTCCTGGCCAACACGGAGTCACCTAGTGCAG,9120 fluorescence intensity (a.u.)
21,CGTATTTTAATATATGACGCCCGCCGTTGACTTTTTGTCTCGGAGTCACCTAGTGCAG,27800 fluorescence intensity (a.u.)

# Source: article PMC7819943, “Rice protein-binding microarrays: a tool to detect cis-acting elements near promoter regions in rice”
